Experimental data reported in PubChem BioAssay.
Active and inactive are the calls of the source.

Tests used:
[1] = small molecules captured by biotinylated probe aFSTL3 – biochemical, small-molecule microarray, fluorescence 635/667, stem cell growth factor project, primary screen (AID 1064); conditions: higher = more signal;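 also: measures binding of the biotinylated anti-FSTL3 antibody to printed compounds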
[2] = binders from COS7 lysate, DM2A8 probe, primary screen, torsin A project, cell lysate, small-molecule microarray, fluorescence 635/667 (AID 1065); conditions: higher = more signal, COS7 lysate expressing mutant human TOR1A
[3] = small molecules captured by biotinylated probe aFGF2 – biochemical, small-molecule microarray, fluorescence 635/667, stem cell growth factor project, primary screen (AID 1067); conditions: higher = more signal;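 also: measures binding of biotinylated aFGF2 protein to printed compounds on slides; z-score merges feature fluorescence and signal-to-noise across triplicate slides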
[4] = small molecules captured by biotinylated probe aFGF10 – biochemical, small-molecule microarray, fluorescence 635/667, stem cell growth factor project, primary screen (AID 1071); conditions: higher = more signal;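 also: score merges 667 nm spot intensity and signal to noise from triplicate slides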
[5] = molecular target: Neurogenic locus notch homolog protein 2 (Homo sapiens) (UniProt Q04721); test: small molecules binding Notch2 protein – biochemical, small-molecule microarray, 635 nm fluorescence, stem cell growth factors, primary screen (AID 1073); conditions: higher = more signal
[6] = molecular target: Pro-neuregulin-1, membrane-bound isoform (Homo sapiens) (UniProt Q02297); test: small molecules binding neuregulin-1 protein – biochemical, small-molecule microarray, fluorescence 635/667, psychiatric disease protein project, primary screen (AID 1075); conditions: NRG1 binding, 635 nm fluorescence, higher = more signal;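 also: score combines 667 nm spot fluorescence with signal to noise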
[7] = test system: Neuregulin-1 EGF-like domain; test: small molecules binding NRG1 EGF domain – biochemical, small-molecule microarray, 635 nm fluorescence, primary screen (AID 1081); conditions: higher = more signal;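 also: binding of the protein to compounds printed on small-molecule microarray slides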
[8] = FRG1 expression reporter modulators in myotubes – cell-based, C2C12 myotubes, firefly/Renilla luciferase, luminescence, FRG1 inhibition for FSHD, primary screen (AID 1084); conditions: FRG1 promoter luciferase, higher = more signal, called active from +8 up or from −8 down
[9] = small molecules captured by biotinylated probe aFST – biochemical, small-molecule microarray, fluorescence 635/667, stem cell growth factor project, primary screen (AID 1086); conditions: higher = more signal;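 also: score merges 667 nm fluorescence with signal-to-noise of each printed compound spot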
[10] = binders of probe aHhip on microarray, primary screen, stem cell growth factor project, biochemical, small-molecule microarray, fluorescence 635/667 (AID 1087); conditions: higher = more signal;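 also: score merges spot fluorescence at 667nm with spot signal to noise ratio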
[11] = test system: PRMT1 (protein arginine N-methyltransferase 1); test: small molecules binding arginine methyltransferase PRMT1 – biochemical, small-molecule microarray, 635 nm fluorescence, primary screen (AID 1088); conditions: higher = more signal;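 also: binding of Prmt1 protein to compounds spotted on small-molecule microarray slides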
[12] = growth effects on S. cerevisiae YJM789 – YJM789 clinical isolate, OD600, 24 h, basal, primary screen (AID 1089); conditions: higher = more signal, called active from +8 up or from −8 down;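 also: growth of clinical yeast isolate S. cerevisiae YJM 789 seeded 1000 cells per well; test concentration not given here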
[13] = S. pombe growth modifiers, basal conditions – strain 972, OD600, 24 h, no modulator, primary screen (AID 1090);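 also: basal condition with compound alone and no growth modifier present; test concentration not given here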; conditions: S. pombe 972 growth, higher = more signal, called active from +8 up or from −8 down
[14] = budding yeast growth modifiers under rapamycin – strain BY4716, OD600, 96 h, primary screen (AID 1091); also: test concentration not given here; conditions: S. cerevisiae BY4716 + rapamycin, higher = more signal, called active from +8 up or from −8 down
[15] = molecular target: Torsin-1A-interacting protein 2 (Homo sapiens) (UniProt Q8NFQ8); test: small molecules binding lysate-expressed LULL1 – cell lysate, human LULL1 lysate, 635/667 nm fluorescence, primary screen (AID 1092); conditions: small-molecule microarray, hLULL1 lysate binding, 635 nm fluorescence; higher = more signal;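 also: probe is lysate of COS7 cells overexpressing human LULL1; score merges per-feature 667 nm fluorescence with signal-to-noise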
[16] = optical density change of DRC41 E. coli – strain DRC41, OD650, 24 h, E. coli filamentation project, primary screen (AID 1093);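 also: MC1000 strain lacking acrAB efflux and sulA so SOS filamentation is blocked; test concentration not given here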; conditions: E. coli DRC41 growth, higher = more signal, called active from +8 up or from −8 down
[17] = probe aLefty2 binding to arrayed compounds – biochemical, biotinylated probe, 635/667 nm fluorescence, primary screen (AID 1094); conditions: small-molecule microarray, higher = more signal;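 also: score merges spot fluorescence near 667 nm with spot signal-to-noise ratio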
[18] = test system: Noggin (protein binding on small-molecule microarray); test: small molecules binding Noggin protein – biochemical, 635/667 nm fluorescence, primary screen (AID 1095); conditions: 635 nm fluorescence, higher = more signal;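 also: score merges 667 nm feature fluorescence with signal to noise over triplicate slides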
[19] = molecular target: Neurogenic locus notch homolog protein 3 (Homo sapiens) (UniProt Q9UM47); test: small molecules binding NOTCH3 protein – biochemical, 635/667 nm fluorescence, primary screen (AID 1096); conditions: small-molecule microarray, 635 nm fluorescence, higher = more signal
[20] = probe aEGFR binding to arrayed compounds – biochemical, biotinylated probe, 635/667 nm fluorescence, primary screen (AID 1097); conditions: small-molecule microarray, higher = more signal;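 also: probe is a biotinylated anti-EGFR antibody binding compounds printed on slides; score combines fluorescence near 667 nm and signal to noise of each spot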

Pro-neuregulin-1, membrane-bound isoform (Homo sapiens), sequence (Q02297 whole entry, looked up, the tested form may be a part, canonical isoform): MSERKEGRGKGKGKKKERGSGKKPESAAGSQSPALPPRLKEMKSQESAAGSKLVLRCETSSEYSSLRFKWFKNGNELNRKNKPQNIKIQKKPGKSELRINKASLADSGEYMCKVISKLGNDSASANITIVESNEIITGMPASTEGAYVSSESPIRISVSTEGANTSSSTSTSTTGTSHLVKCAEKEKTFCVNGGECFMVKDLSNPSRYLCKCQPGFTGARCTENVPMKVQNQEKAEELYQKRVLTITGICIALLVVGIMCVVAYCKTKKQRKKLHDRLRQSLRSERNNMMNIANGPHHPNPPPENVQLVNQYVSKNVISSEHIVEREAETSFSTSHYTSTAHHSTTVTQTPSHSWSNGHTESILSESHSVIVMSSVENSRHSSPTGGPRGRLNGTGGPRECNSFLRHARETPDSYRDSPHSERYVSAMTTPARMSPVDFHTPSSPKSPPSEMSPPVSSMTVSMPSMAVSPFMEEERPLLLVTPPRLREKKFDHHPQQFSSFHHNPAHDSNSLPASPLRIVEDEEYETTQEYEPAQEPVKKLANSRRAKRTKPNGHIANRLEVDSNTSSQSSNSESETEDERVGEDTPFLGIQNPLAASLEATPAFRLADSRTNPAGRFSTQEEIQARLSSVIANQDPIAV
Neurogenic locus notch homolog protein 3 (Homo sapiens), sequence (Q9UM47 whole entry, looked up): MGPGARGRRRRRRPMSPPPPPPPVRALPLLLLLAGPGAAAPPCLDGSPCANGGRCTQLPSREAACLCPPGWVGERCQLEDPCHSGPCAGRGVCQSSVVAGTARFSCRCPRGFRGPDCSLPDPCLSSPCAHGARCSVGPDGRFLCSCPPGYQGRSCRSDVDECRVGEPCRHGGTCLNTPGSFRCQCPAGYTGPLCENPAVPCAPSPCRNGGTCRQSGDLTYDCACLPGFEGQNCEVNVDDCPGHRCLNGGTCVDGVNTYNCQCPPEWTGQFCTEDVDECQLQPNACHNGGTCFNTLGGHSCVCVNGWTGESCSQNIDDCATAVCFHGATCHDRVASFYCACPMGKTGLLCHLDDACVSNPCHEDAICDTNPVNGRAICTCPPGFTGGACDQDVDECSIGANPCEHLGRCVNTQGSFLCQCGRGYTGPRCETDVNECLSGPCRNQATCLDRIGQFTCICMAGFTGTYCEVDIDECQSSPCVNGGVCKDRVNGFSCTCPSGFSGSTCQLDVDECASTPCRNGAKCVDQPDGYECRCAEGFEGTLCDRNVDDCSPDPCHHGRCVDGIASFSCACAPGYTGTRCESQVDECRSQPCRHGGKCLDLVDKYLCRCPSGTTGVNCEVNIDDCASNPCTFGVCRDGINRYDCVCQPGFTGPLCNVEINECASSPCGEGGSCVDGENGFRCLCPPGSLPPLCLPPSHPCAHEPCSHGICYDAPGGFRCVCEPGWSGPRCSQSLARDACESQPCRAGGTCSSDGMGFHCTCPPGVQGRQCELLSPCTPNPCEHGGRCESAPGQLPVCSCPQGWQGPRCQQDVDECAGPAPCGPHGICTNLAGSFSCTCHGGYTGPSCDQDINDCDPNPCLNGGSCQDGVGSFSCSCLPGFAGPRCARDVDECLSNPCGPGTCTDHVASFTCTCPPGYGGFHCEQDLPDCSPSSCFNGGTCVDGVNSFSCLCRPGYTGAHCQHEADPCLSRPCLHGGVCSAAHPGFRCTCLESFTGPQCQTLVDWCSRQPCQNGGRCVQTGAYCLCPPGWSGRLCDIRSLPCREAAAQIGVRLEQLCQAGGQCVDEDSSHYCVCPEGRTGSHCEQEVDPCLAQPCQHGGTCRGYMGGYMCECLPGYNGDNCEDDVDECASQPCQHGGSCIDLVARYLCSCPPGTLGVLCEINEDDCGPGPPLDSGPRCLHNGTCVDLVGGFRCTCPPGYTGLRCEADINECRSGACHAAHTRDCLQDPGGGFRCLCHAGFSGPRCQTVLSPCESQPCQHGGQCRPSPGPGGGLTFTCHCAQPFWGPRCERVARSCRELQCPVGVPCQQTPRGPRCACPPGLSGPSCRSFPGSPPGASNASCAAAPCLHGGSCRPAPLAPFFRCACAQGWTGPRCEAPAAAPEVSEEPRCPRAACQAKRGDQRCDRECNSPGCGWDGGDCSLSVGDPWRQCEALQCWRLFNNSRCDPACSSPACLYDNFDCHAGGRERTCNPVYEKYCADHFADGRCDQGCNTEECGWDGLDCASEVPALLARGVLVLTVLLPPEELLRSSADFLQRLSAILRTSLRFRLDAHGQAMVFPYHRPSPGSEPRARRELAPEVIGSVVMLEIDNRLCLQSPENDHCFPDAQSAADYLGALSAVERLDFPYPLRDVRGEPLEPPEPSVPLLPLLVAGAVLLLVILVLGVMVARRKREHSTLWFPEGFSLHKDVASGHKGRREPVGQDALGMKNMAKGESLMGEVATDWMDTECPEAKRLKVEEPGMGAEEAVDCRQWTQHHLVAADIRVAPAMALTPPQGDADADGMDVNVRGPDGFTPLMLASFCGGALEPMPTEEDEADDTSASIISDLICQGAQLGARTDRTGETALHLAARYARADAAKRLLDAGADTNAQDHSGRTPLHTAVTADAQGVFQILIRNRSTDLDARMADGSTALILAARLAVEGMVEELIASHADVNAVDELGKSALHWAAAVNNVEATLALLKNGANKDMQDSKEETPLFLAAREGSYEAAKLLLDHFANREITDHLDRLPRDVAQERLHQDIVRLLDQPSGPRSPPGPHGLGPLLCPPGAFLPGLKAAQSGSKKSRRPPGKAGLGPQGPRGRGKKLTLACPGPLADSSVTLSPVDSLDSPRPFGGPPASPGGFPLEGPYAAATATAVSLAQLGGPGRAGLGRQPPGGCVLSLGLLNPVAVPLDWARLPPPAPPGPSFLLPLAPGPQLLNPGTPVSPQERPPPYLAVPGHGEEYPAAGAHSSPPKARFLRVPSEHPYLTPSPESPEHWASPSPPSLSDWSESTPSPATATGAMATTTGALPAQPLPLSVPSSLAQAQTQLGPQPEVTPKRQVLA
Torsin-1A-interacting protein 2 (Homo sapiens), sequence (Q8NFQ8 whole entry, looked up): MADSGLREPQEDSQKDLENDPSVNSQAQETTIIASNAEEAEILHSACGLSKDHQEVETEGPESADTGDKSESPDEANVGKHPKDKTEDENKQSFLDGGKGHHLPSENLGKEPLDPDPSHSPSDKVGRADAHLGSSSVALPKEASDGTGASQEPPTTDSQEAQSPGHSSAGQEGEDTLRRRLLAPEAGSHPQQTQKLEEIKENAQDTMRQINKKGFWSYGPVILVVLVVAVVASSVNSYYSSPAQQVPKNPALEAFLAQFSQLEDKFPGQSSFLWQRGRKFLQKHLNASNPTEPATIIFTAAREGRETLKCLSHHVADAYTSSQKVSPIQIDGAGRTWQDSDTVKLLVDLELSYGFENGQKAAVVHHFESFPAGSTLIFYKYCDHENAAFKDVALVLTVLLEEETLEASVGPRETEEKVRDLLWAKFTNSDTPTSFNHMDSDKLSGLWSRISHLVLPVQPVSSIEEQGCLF

Row | SMILES | composite z-score [1] | composite z-score [2] | composite z-score [3] | composite z-score [4] | composite z-score [5] | composite z-score [6] | composite z-score [7] | z-score [8] | composite z-score [9] | composite z-score [10] | composite z-score [11] | z-score [12] | z-score [13] | z-score [14] | composite z-score [15] | z-score [16] | composite z-score [17] | composite z-score [18] | composite z-score [19] | composite z-score [20]
1 | C=C(/C(=C/C[C@@H](OC(C)=O)c1ccc(OCCO)cc1)c1cnc2ccccc2c1)C(C)C | -0.0854 | 0.769 | -0.073 | 0.164 | 0.205 | 0.213 | 0.946 | -1.06 (inactive) | 0.142 | -0.0645 | 1.26 | -0.0424 (inactive) | -1.56 (inactive) | -0.234 (inactive) | 1.06 | 0.762 (inactive) | -0.197 | 0.655 | 0.676 | -0.146
2 | C=CCN1C(=O)[C@]2(O[C@H](CCO)[C@@H]([Si](C)(C)c3ccc(OC)cc3)[C@@H]2C)c2cc(N3C(=O)c4cccc5cccc3c45)ccc21 | -0.0848 | 0.326 | -0.1 | 0.607 | 0.322 | 0.828 | 1.2 | -2.66 (inactive) | -0.17 | -0.236 | 1.46 | 3.36 (inactive) | 2.8 (inactive) | 36.8 (active) | 2.01 | 0.577 (inactive) | -0.172 | 1.69 | 1.07 | -0.137
3 | C=CC[C@]1(C(=O)N2CCCCC2)N=C(c2ccc(OCCCO)cc2)O[C@H]1c1ccccc1 | 1.08 | 0.785 | 0.0472 | 0.452 | 0.668 | 1.77 | 1.17 | -1.11 (inactive) | 1.63 | 1.27 | 1.58 | -1.97 (inactive) | -5.54 (inactive) | -2.04 (inactive) | 3.21 | 1.14 (inactive) | 0.495 | 1.06 | 0.369 | 0.35
4 | COC(=O)[C@@]1(Cc2ccc(F)cc2)[C@H]2c3cc(C(=O)N(C)C)n(CC4CC4)c3C[C@H]2CN1C(=O)c1ccccc1 | 2.43 | 1.04 | 0.833 | 1.27 | 1.58 | 1.6 | 1.26 | -0.115 (inactive) | 2.76 | 0.741 | 1.45 | 0.712 (inactive) | 0.877 (inactive) | 2.49 (inactive) | 3.57 | -0.334 (inactive) | 1.41 | 0.506 | 1.06 | 0.973
5 | C=CCC(OC(C)=O)[C@@H]1[C@@H](N(Cc2ccc(-c3cccc(C(F)(F)F)c3)o2)C(=O)Cc2ccc(F)cc2)c2cc(OCCCO)ccc2N1C(=O)Cc1ccc(OC)cc1 (stereo not given in full) | -0.0361 | -0.162 | -0.0971 | 0.318 | -0.944 | -0.14 | -0.751 | -0.373 (inactive) | -0.26 | -0.164 | -2.39 | -0.973 (inactive) | 0.0138 (inactive) | -0.982 (inactive) | -2.02 | -0.0261 (inactive) | 0.454 | -0.137 | -1.08 | -0.195
6 | Cc1ccc(C(C)CC(O)C2C=CC3C(=O)N(c4ccccc4)C(=O)C3N2Nc2ccc([N+](=O)[O-])cc2)o1 (stereo not given) | -0.0729 | 0.123 | 0.0757 | 0.513 | 1.51 | 1.69 | 1.2 | 0.296 (inactive) | 1.51 | 0.0373 | 1.55 | 0.0574 (inactive) | 0.593 (inactive) | 1.31 (inactive) | 3.1 | -0.468 (inactive) | 0.157 | 0.181 | 1.1 | 0.0807
7 | C=CCOC(=O)[C@H]1[C@@H]2C(=O)O[C@@H](c3ccccc3)[C@@H](c3ccccc3)N2[C@@H](c2ccc(OCCOC(=O)[C@@H]3C[C@@H]4C(=O)N[C@@H](CCCCN(C)C)C(=O)N4[C@@H]3c3ccc(O)cc3)cc2)[C@]12C(=O)Nc1ccc(I)cc12 | -0.617 | 1.04 | -0.0468 | 0.589 | 0.766 | 1.27 | 1.33 | -0.694 (inactive) | 0.429 | -0.112 | 1.46 | 1.36 (inactive) | -1.09 (inactive) | 1.52 (inactive) | 2.77 | -1.34 (inactive) | -0.0823 | 1.51 | 1.05 | 0.0752
8 | O=C1[C@H]2C=C(Br)[C@H](C[C@@H]2OCCCCO)[C@@]12CO2 | -0.441 | -0.199 | -0.116 | 0.0593 | 0.0769 | -0.434 | -0.0036 | -0.636 (inactive) | -0.241 | -0.0237 | -0.162 | 0.176 (inactive) | -0.248 (inactive) | 0.93 (inactive) | -0.99 | -1.03 (inactive) | -0.0778 | -0.0486 | 0.221 | -0.0409
9 | O=C1OCCC/C=C\[C@H]2OC34C=CCN(Cc5ccccc5)C(=O)[C@H]3N(CCCCCCO)C(=O)[C@@H]4C12 (stereo not given in full) | 1.26 | 1.37 | -0.0956 | -0.437 | -0.793 | 1.31 | 1.31 | 0.247 (inactive) | -0.467 | -0.0003 | -0.197 | 0.464 (inactive) | -0.431 (inactive) | 0.0977 (inactive) | 2.24 | 0.991 (inactive) | 0.0359 | -2.14 | -0.927 | -0.237
10 | CC(C)(C)OC(=O)CC[C@@]1(C(=O)NCCN2CCOCC2)N=C(c2ccc(OCCCO)cc2)O[C@@H]1c1ccccc1N=[N+]=[N-] | 0.793 | 0.122 | 0.0789 | 1.01 | 1.49 | 1.56 | 1.32 | 4.07 (inactive) | 1.67 | 0.232 | 1.45 | -0.174 (inactive) | -0.182 (inactive) | -0.336 (inactive) | 3.09 | -0.115 (inactive) | 0.591 | -0.0404 | 1.11 | 0.171
11 | COCCOC(=O)N1C(=O)[C@@]2(c3cc(C#Cc4ccc(OC)cc4)ccc31)[C@H](C(=O)N1CCCCCCC1)[C@H]1C(=O)O[C@H](c3ccccc3)[C@H](c3ccccc3)N1[C@@H]2c1ccc(OCCO)cc1 | 2.85 | 1.49 | 0.233 | 0.662 | 0.845 | 1.01 | 0.972 | -0.738 (inactive) | 2.43 | 3.2 | 1.55 | -0.821 (inactive) | 0.0405 (inactive) | 3.27 (inactive) | 2.29 | 2.36 (inactive) | 1.59 | 2.1 | 1.01 | 0.4
12 | O=C1O[C@@H](c2ccccc2)[C@@H](c2ccccc2)N2[C@@H](c3ccccc3OCCO)[C@]3(C(=O)Nc4ccc(C#CC5=CCCCC5)cc43)[C@@H](C(=O)Nc3nc4ccccc4s3)[C@H]12 | -0.177 | 0.106 | -0.0267 | 1.09 | 1.11 | 0.792 | 0.94 | 0.197 (inactive) | 0.438 | -0.0346 | 1.56 | 1.37 (inactive) | 1.8 (inactive) | 2.58 (inactive) | 2.4 | 0.901 (inactive) | 0.123 | 0.82 | 0.993 | 0.0224
